Experimental findings from PubChem BioAssay (NCI) are described below.

Several values for one entry are separate records, joined by “and”; a condition that tells them apart may be missing. Equal values may be shown once. Compounds without any hit were thinned out: in the full panel of roughly 79,000, 15% have a hit. Values without a mark were called inactive. Activity calls are given as the source filed them. No stated cut-off is given here; in the data, active means growth inhibition above about 70%; inactive means the rest.

Assay [1] in a line: NCI Yeast Anticancer Drug Screen. Data for the rad50 strain (AID 155).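 Further: 0% = growth of vehicle-only cultures of the same strain.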 To be noted: S. cerevisiae rad50 strain growth inhibition, active compounds read high. The procedure, abridged: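 DNA repair mutant yeast, compound exposure, growth read-out; inhibition is taken relative to vehicle.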
Assay [2] can be described thus: NCI Yeast Anticancer Drug Screen. Data for the mec2-1 strain (AID 157). The conditions noted are these: S. cerevisiae mec2-1 strain, active compounds read high. In a few lines: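 Using mec2-1 yeast: add compound, measure growth, express inhibition versus vehicle-treated cultures.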
Assay [3] can be described thus: NCI Yeast Anticancer Drug Screen. Data for the sgs1 mgt1 strain (AID 161).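 Further: 0% = growth of cultures given vehicle only.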 To be noted: S. cerevisiae sgs1 mgt1 strain, active compounds read high. The procedure, abridged:
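This yeast growth screen uses a strain with defined DNA-repair lesions; compound-treated growth is compared with vehicle-treated growth.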

Assay [4] in a line: NCI Yeast Anticancer Drug Screen. Data for the cln2 rad14 strain (AID 165).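 Further: 0% = growth equal to vehicle treated cultures.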 To be noted: S. cerevisiae cln2 rad14 strain, active compounds read high. In a few lines:
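Yeast strain cln2 rad14, bearing defects in cell cycle control and DNA repair, serves as the test system; values reflect growth inhibition compared with vehicle.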

The nature of assay [5]: NCI Yeast Anticancer Drug Screen. Data for the bub3 strain (AID 167). To be noted: S. cerevisiae bub3 mutant strain, active compounds read high. The procedure, abridged:
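In this screen, a yeast mutant lacking normal mitotic checkpoint function is challenged with compound. Relative growth versus vehicle gives the inhibition value.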

A short description of assay [6]: NCI Yeast Anticancer Drug Screen. Data for the mlh1 rad18 strain (AID 175). The conditions noted are these: S. cerevisiae mlh1 rad18 strain growth inhibition, active compounds read high. The procedure, abridged: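 Steps: expose repair-defective yeast to compound; measure growth; express inhibition against vehicle-treated controls.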
The mark [7] stands for this setting: at 5.0 µM (retest, dose inferred, filed as 0.5).
Setting [8] is: at 50.0 µM (retest, dose inferred, filed as 5.0).

Turning to `CC12CCC(O)CC1CCC1C2CCC2(C)C(C(=O)CC(O)C(F)(F)F)CCC12` (stereo not given), the growth inhibition is 4% in assay [1] (setting [7]); 62% in assay [1] (setting [8]); 84.5% (active) in assay [1] (at 50.0 µM); 8% in assay [2] (setting [7]); 43% in assay [2] (setting [8]); 65.8% in assay [2] (at 50.0 µM). In addition, the growth inhibition in assay [3] (setting [7]) is -9%; in assay [3] (setting [8]) it was 62%; in assay [3] (at 50.0 µM), 67.5%; in assay [4] (setting [7]) it was -7%; in assay [4] (setting [8]), 66%; in assay [4] (at 50.0 µM), 71.2% (active). The growth inhibition in assay [5] (setting [7]) was -15%; in assay [5] (setting [8]), 57%; in assay [5] (at 50.0 µM) it was 84% (active); in assay [6] (setting [7]) it was 0%; in assay [6] (setting [8]) it was 63%; in assay [6] (at 50.0 µM) it was 85.7% (active).
With `CC(=O)OCC1OC([S-])C(OC(C)=O)C(OC(C)=O)C1OC(C)=O.CC[PH+](CC)CC.CC[PH+](CC)CC.[Au].[Au]` (stereo not given), the growth inhibition in assay [1] (setting [7]) was 100% (active); in assay [1] (setting [8]), 99% (active); in assay [1] (at 50.0 µM), 89.8% (active); in assay [2] (setting [7]), 99% (active); in assay [2] (setting [8]), 99% (active); in assay [2] (at 50.0 µM), 92% (active). Also, the growth inhibition in assay [3] (setting [7]) was 99% (active); in assay [3] (setting [8]), 99% (active); in assay [3] (at 50.0 µM), 92% (active); in assay [4] (setting [7]) it was 98% (active); in assay [4] (setting [8]), 99% (active); in assay [4] (at 50.0 µM) it was 91.3% (active). For the same compound, the growth inhibition in assay [6] (setting [7]) is 96% (active); in assay [6] (setting [8]) it was 98% (active); in assay [6] (at 50.0 µM), 90% (active).
`c1cc[c]([Pb]([c]2ccccc2)[c]2ccccc2)cc1.c1cc[c]([Pb]([c]2ccccc2)[c]2ccccc2)cc1`: the growth inhibition in assay [1] (setting [7]) was 99% (active); in assay [1] (setting [8]) it was 98% (active); in assay [1] (at 50.0 µM), 99% (active); in assay [2] (setting [7]) it was 100% (active); in assay [2] (setting [8]), 99% (active); in assay [2] (at 50.0 µM), 99.5% (active). Also, the growth inhibition in assay [3] (setting [7]) was 100% (active); in assay [3] (setting [8]) it was 99% (active); in assay [3] (at 50.0 µM), 99.5% (active); in assay [4] (setting [7]), 99% (active); in assay [4] (setting [8]), 98% (active); in assay [4] (at 50.0 µM), 99% (active). The growth inhibition is 99% (active) in assay [5] (setting [7]); 97% (active) in assay [5] (setting [8]); 99.4% (active) in assay [5] (at 50.0 µM); 100% (active) in assay [6] (setting [7]); 99% (active) in assay [6] (setting [8]); 99.2% (active) in assay [6] (at 50.0 µM).
For the compound `O=C(O)C1(c2ccccc2)OC1c1ccccc1` (stereo not given), the growth inhibition in assay [2] (setting [7]) is 0%; in assay [2] (setting [8]), 82% (active); in assay [2] (at 50.0 µM) it was 81.3% (active); in assay [3] (setting [7]), 3%; in assay [3] (setting [8]) it was 71% (active); in assay [3] (at 50.0 µM), 84.7% (active). In addition, the growth inhibition was 2% in assay [4] (setting [7]); 80% (active) in assay [4] (setting [8]); 79.8% (active) in assay [4] (at 50.0 µM); -6% in assay [5] (setting [7]); 93% (active) in assay [5] (setting [8]); 64.6% in assay [5] (at 50.0 µM). Further, the growth inhibition in assay [6] (setting [7]) was -1%; in assay [6] (setting [8]), 86% (active); in assay [6] (at 50.0 µM), 84.3% (active).
As to `Fc1cccc(C2N(Cc3ccc(N(CCCl)CCCl)cc3Cl)CCCN2Cc2ccc(N(CCCl)CCCl)cc2Cl)c1`, the growth inhibition in assay [1] (setting [7]) was -28%; in assay [1] (setting [8]), 92% (active); in assay [1] (at 50.0 µM) it was 12.7%; in assay [2] (setting [7]), 15%; in assay [2] (setting [8]), 95% (active); in assay [2] (at 50.0 µM), 54.5%. Further, the growth inhibition is -3% in assay [3] (setting [7]); 95% (active) in assay [3] (setting [8]); -18.4% in assay [3] (at 50.0 µM); -2% in assay [5] (setting [7]); 92% (active) in assay [5] (setting [8]); 83.2% (active) in assay [5] (at 50.0 µM). Besides, the results for the growth inhibition in assay [6] (setting [7]), in assay [6] (setting [8]) and in assay [6] (at 50.0 µM) were 6%, 94% (active) and 9.15%, respectively.
For `CCC[CH2][Pb]([CH2]CCC)([O]C(C)=O)[O]C(C)=O`, the growth inhibition was 63% in assay [2] (setting [7]); 99% (active) in assay [2] (setting [8]); 93.1% (active) in assay [2] (at 50.0 µM); 99% (active) in assay [3] (setting [7]); 94% (active) in assay [3] (setting [8]); 94% (active) in assay [3] (at 50.0 µM). Also, the growth inhibition in assay [4] (setting [7]) is 92% (active); in assay [4] (setting [8]), 98% (active); in assay [4] (at 50.0 µM) it was 92.3% (active); in assay [5] (setting [7]) it was 99% (active); in assay [5] (setting [8]) it was 98% (active); in assay [5] (at 50.0 µM), 92.2% (active). For the same compound, the growth inhibition was 100% (active) in assay [6] (setting [7]), 99% (active) in assay [6] (setting [8]) and 91.5% (active) in assay [6] (at 50.0 µM).
Regarding `O=S(=O)(O)O`, in assay [6] (at 50.0 µM), the growth inhibition was -10.7% and 13.2% and -10.6%.
For `O=c1ccn(C2OC(CO)C(O)C2O)c(=O)[n]1[Hg][c]1ccccc1` (stereo not given), the growth inhibition in assay [2] (setting [7]) was 100% (active); in assay [2] (setting [8]), 99% (active); in assay [2] (at 50.0 µM), 89.7% (active); in assay [3] (setting [7]), 100% (active); in assay [3] (setting [8]), 100% (active); in assay [3] (at 50.0 µM), 85.8% (active). Also, the growth inhibition in assay [4] (setting [7]) was 99% (active); in assay [4] (setting [8]) it was 99% (active); in assay [4] (at 50.0 µM) it was 88.3% (active); in assay [5] (setting [7]), 100% (active); in assay [5] (setting [8]), 99% (active); in assay [5] (at 50.0 µM), 84.3% (active). The growth inhibition is 98% (active) in assay [6] (setting [7]), 98% (active) in assay [6] (setting [8]) and 91.8% (active) in assay [6] (at 50.0 µM).
As to `CC(=O)OC1C(O)C(C)OC(OC2C(OC(=O)C3CCC4C(C3)OC3(CC(OC(=O)/C=C/c5ccccc5)C(C)CO3)C43CO3)OC(C)C(O)C2OC(C)=O)C1O` (stereo not given), the growth inhibition in assay [1] (setting [7]) was -20%; in assay [1] (setting [8]), 96% (active); in assay [1] (at 50.0 µM), 91% (active); in assay [2] (setting [7]), 10%; in assay [2] (setting [8]) it was 98% (active); in assay [2] (at 50.0 µM) it was 92.7% (active). The growth inhibition was -5% in assay [3] (setting [7]); 95% (active) in assay [3] (setting [8]); 93% (active) in assay [3] (at 50.0 µM); 6% in assay [5] (setting [7]); 98% (active) in assay [5] (setting [8]); 92.2% (active) in assay [5] (at 50.0 µM). The growth inhibition in assay [6] (setting [7]) was -1%; in assay [6] (setting [8]), 97% (active); in assay [6] (at 50.0 µM), 91.6% (active).
Take `COc1cc(Br)cc(/C=C(\C)[N+](=O)[O-])c1O`: the growth inhibition in assay [1] (setting [7]) is 11%; in assay [1] (setting [8]), 96% (active); in assay [1] (at 50.0 µM) it was 99.5% (active); in assay [2] (setting [7]), 7%; in assay [2] (setting [8]) it was 95% (active); in assay [2] (at 50.0 µM), 99.8% (active). Also, the growth inhibition is 18% in assay [3] (setting [7]); 97% (active) in assay [3] (setting [8]); 99.8% (active) in assay [3] (at 50.0 µM); -1% in assay [5] (setting [7]); 97% (active) in assay [5] (setting [8]); 99.7% (active) in assay [5] (at 50.0 µM). For the same compound, the growth inhibition was 9% in assay [6] (setting [7]), 97% (active) in assay [6] (setting [8]) and 99.7% (active) in assay [6] (at 50.0 µM).
On to `c1ccncc1`, for which the growth inhibition in assay [1] (setting [7]) is 17%; in assay [1] (setting [8]) it was 20%; in assay [2] (setting [7]) it was -2%; in assay [2] (setting [8]), 7%; in assay [3] (setting [7]) it was -4%; in assay [3] (setting [8]), 19%. The growth inhibition in assay [4] (setting [7]) is 0%; in assay [4] (setting [8]), -1%; in assay [5] (setting [7]) it was -3%; in assay [5] (setting [8]) it was 6%; in assay [6] (setting [7]), 8%; in assay [6] (setting [8]), 32%.
For the compound `NC(CS)C(=O)O` (stereo not given), the growth inhibition in assay [1] (at 50.0 µM) is -4.8% and 31.9% and -26%; in assay [2] (at 50.0 µM) it was -7.5% and -9.05% and -3.1%; in assay [3] (at 50.0 µM) it was -7.95% and 28.4% and -35.2%; in assay [4] (at 50.0 µM), -0.4% and 7.6% and -1.55%; in assay [5] (at 50.0 µM), -17.2% and 25.6% and -38.2%; in assay [6] (at 50.0 µM), -8.1% and 13.2% and 1.75%.
